The record followed here is paper PMC7862700, “An all-to-all approach to the identification of sequence-specific readers for epigenetic DNA modifications on cytosine”.

Assay in all cases: DAPPL (digital affinity profiling via proximity ligation, sequencing); 10 mM Tris-HCl pH 7.5, 50 mM NaCl, 1 mM DTT, 4% glycerol, room temperature, 30 min; GST-TFs on glutathione beads, 16-mer random dsDNA library, 0.1% formaldehyde crosslink after washing; high values mean tight binding
Holding throughout (details): protein: recombinant; tags: N-terminal GST; dsDNA, one strand shown

One test addresses T1, FLI1 (Homo sapiens, UniProt Q01543 1-452).
T1 sequence: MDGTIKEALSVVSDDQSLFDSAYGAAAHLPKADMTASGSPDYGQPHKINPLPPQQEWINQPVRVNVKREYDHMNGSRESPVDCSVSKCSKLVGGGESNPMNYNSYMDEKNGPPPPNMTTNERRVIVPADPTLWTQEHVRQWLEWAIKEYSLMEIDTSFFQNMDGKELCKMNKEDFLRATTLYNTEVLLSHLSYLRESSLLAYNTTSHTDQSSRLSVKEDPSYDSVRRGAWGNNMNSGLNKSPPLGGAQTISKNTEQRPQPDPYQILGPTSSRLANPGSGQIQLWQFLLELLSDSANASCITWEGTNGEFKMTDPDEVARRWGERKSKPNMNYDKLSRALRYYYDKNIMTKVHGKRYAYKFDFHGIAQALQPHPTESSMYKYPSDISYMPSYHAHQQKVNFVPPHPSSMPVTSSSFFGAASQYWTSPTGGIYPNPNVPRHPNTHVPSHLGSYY
Put shortly:
(§1)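 Human transcription factors were made in yeast as GST fusions, captured on glutathione beads and barcoded with DNA. With a tag-only sample included, the pool was incubated with 200 nmole of a random double-stranded 16-mer DNA library in Tris/NaCl/DTT/glycerol buffer at room temperature for 30 min, then crosslinked with 0.1% formaldehyde after washing, ligated by proximity, amplified and sequenced. For binding signal, each hexamer's read frequency for a factor is divided by its frequency for the tag-only sample.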

The next test has as its target T2, ELK1 (Homo sapiens, UniProt P19419 1-428).
T2 sequence: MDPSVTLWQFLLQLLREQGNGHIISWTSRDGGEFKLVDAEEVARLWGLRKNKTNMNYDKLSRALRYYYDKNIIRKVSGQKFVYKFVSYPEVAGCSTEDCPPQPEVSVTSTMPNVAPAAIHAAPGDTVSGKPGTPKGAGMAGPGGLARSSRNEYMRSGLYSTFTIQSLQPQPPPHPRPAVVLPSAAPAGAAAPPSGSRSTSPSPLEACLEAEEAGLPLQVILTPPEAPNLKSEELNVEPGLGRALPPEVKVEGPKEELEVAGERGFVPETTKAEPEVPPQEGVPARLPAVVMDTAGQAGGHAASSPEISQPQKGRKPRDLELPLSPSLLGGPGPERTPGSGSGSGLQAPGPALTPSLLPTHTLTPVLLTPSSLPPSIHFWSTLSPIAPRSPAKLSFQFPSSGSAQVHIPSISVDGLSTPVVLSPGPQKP
An outline of the steps: as §1

The next test concerns the target T3, GABPA (Homo sapiens, UniProt Q06546 1-454).
T3 sequence: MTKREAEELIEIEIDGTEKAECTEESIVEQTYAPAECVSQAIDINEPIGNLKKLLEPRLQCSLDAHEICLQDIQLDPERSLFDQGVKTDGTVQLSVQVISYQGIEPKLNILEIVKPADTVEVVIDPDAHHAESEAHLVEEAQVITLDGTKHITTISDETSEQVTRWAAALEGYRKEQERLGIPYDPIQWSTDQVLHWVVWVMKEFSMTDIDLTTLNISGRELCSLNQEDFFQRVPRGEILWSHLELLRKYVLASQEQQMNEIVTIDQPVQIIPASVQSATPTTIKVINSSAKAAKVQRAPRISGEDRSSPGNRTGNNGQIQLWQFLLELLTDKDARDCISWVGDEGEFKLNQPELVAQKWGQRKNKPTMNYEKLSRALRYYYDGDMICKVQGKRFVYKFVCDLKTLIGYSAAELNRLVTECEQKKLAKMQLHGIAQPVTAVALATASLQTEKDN
Put shortly: as §1

Another test concerns the target ELF1 (Homo sapiens, UniProt P32519 1-619). An outline of the steps:
as §1

For a further test, the target named is T4, EHF (Homo sapiens, UniProt Q9NZC4 1-300).
T4 sequence: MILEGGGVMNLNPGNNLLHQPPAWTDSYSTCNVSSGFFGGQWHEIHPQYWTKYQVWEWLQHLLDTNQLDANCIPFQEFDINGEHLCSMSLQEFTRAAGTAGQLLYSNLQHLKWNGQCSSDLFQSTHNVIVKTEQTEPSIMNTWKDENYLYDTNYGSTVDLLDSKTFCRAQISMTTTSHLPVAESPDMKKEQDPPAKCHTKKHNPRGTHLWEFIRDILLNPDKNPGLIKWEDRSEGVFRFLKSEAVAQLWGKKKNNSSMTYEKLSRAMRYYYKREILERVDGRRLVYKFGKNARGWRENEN
An outline of the steps: as §1

The target of another test is SPIB (Homo sapiens, UniProt Q01892 1-262). An outline of the steps: as §1
The next test has as its target T5, ELK3 (Homo sapiens, UniProt P41970 1-407).
T5 sequence: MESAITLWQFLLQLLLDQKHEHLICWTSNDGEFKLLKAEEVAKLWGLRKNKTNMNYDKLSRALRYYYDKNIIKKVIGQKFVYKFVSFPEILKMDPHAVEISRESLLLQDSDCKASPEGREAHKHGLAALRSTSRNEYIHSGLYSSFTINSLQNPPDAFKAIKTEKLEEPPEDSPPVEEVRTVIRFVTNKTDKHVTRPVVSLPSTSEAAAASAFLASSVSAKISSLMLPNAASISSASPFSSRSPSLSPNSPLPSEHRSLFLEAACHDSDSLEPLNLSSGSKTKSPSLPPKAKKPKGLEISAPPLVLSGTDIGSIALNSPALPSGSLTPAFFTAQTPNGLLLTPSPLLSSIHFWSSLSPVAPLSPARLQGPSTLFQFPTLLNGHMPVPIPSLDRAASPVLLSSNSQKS
Put shortly:
as §1

The target in the next test is T6, SPIC (Homo sapiens, UniProt Q8N5J4 1-248).
T6 sequence: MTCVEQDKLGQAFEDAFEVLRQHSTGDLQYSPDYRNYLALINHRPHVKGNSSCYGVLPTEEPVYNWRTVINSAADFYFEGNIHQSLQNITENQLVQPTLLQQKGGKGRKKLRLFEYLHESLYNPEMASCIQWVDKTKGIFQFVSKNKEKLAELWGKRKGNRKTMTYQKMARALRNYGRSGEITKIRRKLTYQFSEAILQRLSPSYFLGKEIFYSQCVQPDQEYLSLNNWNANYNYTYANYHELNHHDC
Put shortly:
as §1

For a further test, the target named is ELF4 (Homo sapiens, UniProt Q99607 1-663). An outline of the steps:
as §1

Another test addresses T7, ELK4 (Homo sapiens, UniProt P28324-2 1-405).
T7 sequence: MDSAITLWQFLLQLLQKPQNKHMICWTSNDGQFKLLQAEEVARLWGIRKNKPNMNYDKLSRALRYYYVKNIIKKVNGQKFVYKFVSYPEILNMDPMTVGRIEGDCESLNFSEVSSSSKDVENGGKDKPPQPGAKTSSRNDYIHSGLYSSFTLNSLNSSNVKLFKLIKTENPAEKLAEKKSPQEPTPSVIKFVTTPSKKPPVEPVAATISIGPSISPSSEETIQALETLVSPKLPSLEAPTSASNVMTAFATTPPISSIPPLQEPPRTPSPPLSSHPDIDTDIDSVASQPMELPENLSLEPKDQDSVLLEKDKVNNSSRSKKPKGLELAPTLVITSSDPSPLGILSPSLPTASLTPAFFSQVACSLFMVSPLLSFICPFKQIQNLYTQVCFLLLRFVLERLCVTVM
Put shortly:
as §1

In another test the target is T8, ELF3 (Homo sapiens, UniProt P78545 1-371).
T8 sequence: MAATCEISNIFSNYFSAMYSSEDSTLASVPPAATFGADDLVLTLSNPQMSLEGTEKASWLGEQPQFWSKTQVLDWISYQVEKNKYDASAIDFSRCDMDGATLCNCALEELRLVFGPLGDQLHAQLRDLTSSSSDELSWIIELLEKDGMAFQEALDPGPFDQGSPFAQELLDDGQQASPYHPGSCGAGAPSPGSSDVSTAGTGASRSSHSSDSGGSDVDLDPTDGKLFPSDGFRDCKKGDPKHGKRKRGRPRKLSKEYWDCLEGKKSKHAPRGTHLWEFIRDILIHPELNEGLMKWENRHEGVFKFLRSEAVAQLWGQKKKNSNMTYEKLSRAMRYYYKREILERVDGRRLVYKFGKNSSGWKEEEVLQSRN
An outline of the steps:
as §1

The target in another test is ETV1 (Homo sapiens, UniProt P50549 1-477). An outline of the steps: as §1
For the next test, the target named is T9, ERF (Homo sapiens, UniProt P50548 1-548).
T9 sequence: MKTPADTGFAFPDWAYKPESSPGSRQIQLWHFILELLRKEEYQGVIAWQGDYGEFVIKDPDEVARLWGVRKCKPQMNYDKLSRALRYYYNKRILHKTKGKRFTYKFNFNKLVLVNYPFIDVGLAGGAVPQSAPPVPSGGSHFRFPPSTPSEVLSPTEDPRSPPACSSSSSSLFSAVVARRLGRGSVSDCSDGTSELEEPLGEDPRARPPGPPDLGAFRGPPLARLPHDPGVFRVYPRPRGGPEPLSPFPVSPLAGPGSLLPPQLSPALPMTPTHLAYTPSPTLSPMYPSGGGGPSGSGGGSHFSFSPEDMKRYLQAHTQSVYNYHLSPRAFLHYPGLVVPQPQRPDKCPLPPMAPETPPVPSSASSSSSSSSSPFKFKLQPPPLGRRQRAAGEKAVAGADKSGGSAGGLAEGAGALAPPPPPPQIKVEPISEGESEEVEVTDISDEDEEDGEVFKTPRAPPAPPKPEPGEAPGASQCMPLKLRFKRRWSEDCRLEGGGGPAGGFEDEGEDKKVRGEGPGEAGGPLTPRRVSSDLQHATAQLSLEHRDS
An outline of the steps: as §1

Another test concerns the target T10, ETV3L (Homo sapiens, UniProt Q6ZN32 1-361).
T10 sequence: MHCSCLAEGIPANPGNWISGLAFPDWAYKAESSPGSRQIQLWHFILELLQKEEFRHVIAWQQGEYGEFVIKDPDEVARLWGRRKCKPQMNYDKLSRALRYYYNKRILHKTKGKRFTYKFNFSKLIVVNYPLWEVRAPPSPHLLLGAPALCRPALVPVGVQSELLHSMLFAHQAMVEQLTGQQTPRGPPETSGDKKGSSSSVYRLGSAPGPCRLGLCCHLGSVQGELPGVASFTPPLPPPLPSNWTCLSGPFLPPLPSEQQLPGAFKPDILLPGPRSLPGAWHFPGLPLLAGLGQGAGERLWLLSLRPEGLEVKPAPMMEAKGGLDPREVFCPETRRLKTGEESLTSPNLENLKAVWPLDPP
An outline of the steps: as §1

The next test has as its target T11, ETS2 (Homo sapiens, UniProt P15036 1-469).
T11 sequence: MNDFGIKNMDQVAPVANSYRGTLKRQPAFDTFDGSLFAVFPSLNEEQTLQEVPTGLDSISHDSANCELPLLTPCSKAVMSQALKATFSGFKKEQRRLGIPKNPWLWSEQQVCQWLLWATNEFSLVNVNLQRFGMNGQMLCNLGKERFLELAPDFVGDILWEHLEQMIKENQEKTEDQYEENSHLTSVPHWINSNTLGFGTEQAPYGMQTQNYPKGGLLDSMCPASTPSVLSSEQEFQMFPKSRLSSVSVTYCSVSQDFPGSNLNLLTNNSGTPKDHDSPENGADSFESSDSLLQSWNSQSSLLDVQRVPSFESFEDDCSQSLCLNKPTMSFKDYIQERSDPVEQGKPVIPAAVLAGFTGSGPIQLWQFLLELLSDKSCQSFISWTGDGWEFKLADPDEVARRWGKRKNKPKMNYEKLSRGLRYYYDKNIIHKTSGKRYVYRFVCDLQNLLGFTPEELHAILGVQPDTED
An outline of the steps: as §1

A further test deals with T12, ETV7 (Homo sapiens, UniProt Q9Y603 1-341).
T12 sequence: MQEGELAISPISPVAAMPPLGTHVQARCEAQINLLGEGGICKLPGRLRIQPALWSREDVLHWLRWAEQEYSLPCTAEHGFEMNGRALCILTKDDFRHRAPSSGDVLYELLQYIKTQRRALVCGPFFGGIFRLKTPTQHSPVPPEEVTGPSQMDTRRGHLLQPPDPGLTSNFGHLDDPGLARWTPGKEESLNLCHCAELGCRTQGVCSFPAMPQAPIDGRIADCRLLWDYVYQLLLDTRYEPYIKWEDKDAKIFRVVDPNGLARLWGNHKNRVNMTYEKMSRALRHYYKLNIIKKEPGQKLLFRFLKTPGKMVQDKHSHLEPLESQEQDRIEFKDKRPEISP
An outline of the steps: as §1

In the next test the target is T13, ETV3 (Homo sapiens, UniProt P41162-2 1-143).
T13 sequence: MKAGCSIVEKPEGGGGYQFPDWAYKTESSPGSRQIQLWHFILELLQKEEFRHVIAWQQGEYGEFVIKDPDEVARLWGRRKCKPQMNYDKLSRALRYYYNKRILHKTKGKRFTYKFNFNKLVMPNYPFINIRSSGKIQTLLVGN
An outline of the steps:
as §1

In the next test the target is ETV6 (Homo sapiens, UniProt P41212 1-452). Put shortly:
as §1

Chain of ETV1 (P50549 whole entry): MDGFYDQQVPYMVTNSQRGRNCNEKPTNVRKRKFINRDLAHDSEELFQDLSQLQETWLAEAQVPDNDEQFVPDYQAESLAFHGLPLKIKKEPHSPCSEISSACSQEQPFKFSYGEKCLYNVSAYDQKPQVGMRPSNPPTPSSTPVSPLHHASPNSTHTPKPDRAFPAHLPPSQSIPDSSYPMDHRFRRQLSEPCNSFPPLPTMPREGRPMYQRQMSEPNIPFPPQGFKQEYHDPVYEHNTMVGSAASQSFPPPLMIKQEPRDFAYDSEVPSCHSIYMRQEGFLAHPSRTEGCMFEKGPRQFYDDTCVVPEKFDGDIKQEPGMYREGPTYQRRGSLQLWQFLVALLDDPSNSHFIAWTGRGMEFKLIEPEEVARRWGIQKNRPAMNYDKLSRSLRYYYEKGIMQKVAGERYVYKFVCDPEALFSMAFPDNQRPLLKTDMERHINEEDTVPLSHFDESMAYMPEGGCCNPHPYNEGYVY
Chain of ETV6 (P41212 whole entry): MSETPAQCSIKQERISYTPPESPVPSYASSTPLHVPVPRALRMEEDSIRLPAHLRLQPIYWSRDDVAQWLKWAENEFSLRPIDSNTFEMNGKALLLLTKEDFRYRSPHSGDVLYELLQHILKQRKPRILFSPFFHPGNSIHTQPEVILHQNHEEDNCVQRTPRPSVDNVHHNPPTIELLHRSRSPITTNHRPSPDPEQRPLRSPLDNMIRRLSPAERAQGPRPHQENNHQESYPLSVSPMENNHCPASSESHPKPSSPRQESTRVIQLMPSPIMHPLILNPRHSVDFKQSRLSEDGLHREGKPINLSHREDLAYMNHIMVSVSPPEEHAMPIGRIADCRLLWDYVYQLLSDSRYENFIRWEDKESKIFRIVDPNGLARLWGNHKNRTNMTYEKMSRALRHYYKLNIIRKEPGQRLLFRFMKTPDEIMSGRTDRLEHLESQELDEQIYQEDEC
Chain of ELF1 (P32519 whole entry): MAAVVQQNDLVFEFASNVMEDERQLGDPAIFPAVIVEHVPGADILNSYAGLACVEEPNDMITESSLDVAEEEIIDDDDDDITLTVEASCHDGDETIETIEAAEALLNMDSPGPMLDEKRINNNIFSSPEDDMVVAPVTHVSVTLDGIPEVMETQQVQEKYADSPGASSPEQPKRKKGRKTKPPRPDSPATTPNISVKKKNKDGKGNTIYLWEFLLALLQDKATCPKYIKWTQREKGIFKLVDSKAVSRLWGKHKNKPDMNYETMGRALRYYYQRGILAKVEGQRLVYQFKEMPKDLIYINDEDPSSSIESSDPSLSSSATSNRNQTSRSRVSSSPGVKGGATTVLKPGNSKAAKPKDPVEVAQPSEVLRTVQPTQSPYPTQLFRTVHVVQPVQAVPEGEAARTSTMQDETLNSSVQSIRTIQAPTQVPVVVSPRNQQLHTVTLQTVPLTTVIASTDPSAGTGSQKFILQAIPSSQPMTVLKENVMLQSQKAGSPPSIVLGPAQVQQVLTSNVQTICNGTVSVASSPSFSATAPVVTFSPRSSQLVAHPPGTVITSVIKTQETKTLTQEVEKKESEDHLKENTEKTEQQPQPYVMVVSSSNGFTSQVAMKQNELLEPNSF
Chain of SPIB (Q01892 whole entry): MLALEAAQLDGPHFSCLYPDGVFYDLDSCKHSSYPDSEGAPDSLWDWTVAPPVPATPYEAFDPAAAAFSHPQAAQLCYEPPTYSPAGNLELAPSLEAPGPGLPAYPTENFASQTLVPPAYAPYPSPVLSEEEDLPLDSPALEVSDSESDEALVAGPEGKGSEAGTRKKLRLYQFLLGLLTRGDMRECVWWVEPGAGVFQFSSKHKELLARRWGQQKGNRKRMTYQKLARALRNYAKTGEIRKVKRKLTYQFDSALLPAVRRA
Chain of ELF4 (Q99607 whole entry): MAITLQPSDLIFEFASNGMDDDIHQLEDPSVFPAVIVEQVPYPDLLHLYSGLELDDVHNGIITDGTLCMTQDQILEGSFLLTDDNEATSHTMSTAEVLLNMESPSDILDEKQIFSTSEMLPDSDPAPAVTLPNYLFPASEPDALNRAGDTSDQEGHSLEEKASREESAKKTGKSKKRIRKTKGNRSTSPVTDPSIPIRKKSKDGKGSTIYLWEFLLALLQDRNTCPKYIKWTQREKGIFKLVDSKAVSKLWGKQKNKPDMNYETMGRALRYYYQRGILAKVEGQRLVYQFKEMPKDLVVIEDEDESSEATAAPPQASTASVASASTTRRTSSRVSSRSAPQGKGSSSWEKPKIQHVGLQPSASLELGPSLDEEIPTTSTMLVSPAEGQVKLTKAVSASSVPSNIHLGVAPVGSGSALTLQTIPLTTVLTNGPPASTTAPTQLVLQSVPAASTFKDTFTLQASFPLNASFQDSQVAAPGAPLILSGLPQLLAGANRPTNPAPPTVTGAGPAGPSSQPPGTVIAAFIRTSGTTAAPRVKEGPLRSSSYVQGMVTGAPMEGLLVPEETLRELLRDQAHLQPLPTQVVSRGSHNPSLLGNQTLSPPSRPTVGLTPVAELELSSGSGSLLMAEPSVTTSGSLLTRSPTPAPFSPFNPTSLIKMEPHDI

Take GTTTGC: the binding signal with FLI1 is 1.06 fold enrichment (6-mer frequency, TF over GST control); in the test with ELK1 it was 1.11 fold enrichment (6-mer frequency, TF over GST control); with GABPA it was 1.04 fold enrichment (6-mer frequency, TF over GST control); with ELF1, 1.02 fold enrichment (6-mer frequency, TF over GST control); with EHF, 1.11 fold enrichment (6-mer frequency, TF over GST control); with SPIB, 1.07 fold enrichment (6-mer frequency, TF over GST control). In addition, the binding signal with ELK3 was 1.12 fold enrichment (6-mer frequency, TF over GST control); in the test with SPIC, 1.2 fold enrichment (6-mer frequency, TF over GST control); in the test with ELF4, 1.15 fold enrichment (6-mer frequency, TF over GST control); with ELK4, 1.17 fold enrichment (6-mer frequency, TF over GST control); with ELF3, 1.23 fold enrichment (6-mer frequency, TF over GST control); with ETV1, 1.14 fold enrichment (6-mer frequency, TF over GST control). Moreover, the binding signal is 1.1 fold enrichment (6-mer frequency, TF over GST control) in the test with ERF; 1.05 fold enrichment (6-mer frequency, TF over GST control) with ETV3L; 1.08 fold enrichment (6-mer frequency, TF over GST control) in the test with ETS2; 1.01 fold enrichment (6-mer frequency, TF over GST control) with ETV7; 1.1 fold enrichment (6-mer frequency, TF over GST control) in the test with ETV3; 1.02 fold enrichment (6-mer frequency, TF over GST control) with ETV6.
